According to PubChem BioAssay (EPA / NIEHS):
Where “and” joins values, the source holds several entries; their conditions need not be identical. Equal entries are not always repeated. A structure can be active in one record and inactive in another. Calls of active or inactive are those of the source. How the source made its calls: active means hit-call score of the fitted dose curve at least 0.9, where 1 is the maximum; inactive means score below 0.9.

Test system: not listed separately
Assay: ATG_RORE_CIS: Attagene CIS-FACTORIAL HepG2 Assay for human RAR-related Orphan Receptor Element (RORE) (AID 2282959)
Conditions: HepG2 Attagene cis-factorial RORE reporter, mRNA; actives raise or lower the signal
How it was run: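 RORE reporter transcripts reflecting endogenous factor activity were read after 24 h compound exposure of transfected HepG2 cells, using reverse transcription, PCR, fluorescent labelling and capillary electrophoresis sizing. Gain or loss fitted against DMSO.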
With `N#Cc1ccc(N(CC(N)=O)CC(F)(F)F)cc1C(F)(F)F` the outcome was “inactive”. In the case of `O=S(=O)(O)C(F)(F)C(F)(F)C(F)(F)C(F)(F)C(F)(F)C(F)(F)F`, the outcome was “inactive”. In the case of `CCNc1nc(NC(C)C)nc(SC)n1`, the outcome was “inactive”. With `O=C(O)C(F)(F)C(F)(F)C(F)(F)C(F)(F)C(F)(F)C(F)(F)C(F)(F)C(F)(F)F` the AC50 was 214 µM (active) and 34.7 µM (active) and the outcome was “inactive”. With `CCSC(=O)N(CC)C1CCCCC1` the outcome was “inactive”. For `Cc1cc2c3c(c1)C(c1ccccc1)=N[C@@H](NC(=O)c1ccncc1)C(=O)N3CC2`, the AC50 was 6.95 µM (active). With `O=C(O)C(F)(F)C(F)(F)C(F)(F)C(F)(F)C(F)(F)C(F)(F)C(F)(F)C(F)(F)C(F)(F)F` the AC50 was 50.5 µM (active) and 32.8 µM (active) and the outcome was “inactive”. For `CCC(C)(c1ccc(O)cc1)c1ccc(O)cc1`, the AC50 was 59.1 µM (active) and 21.5 µM (active) and the outcome was “inactive”. For `ClC(Cl)=C(c1ccc(Cl)cc1)c1ccc(Cl)cc1`, the outcome was “inactive”. For `Cc1ccccc1O`, the outcome was “inactive”. In the case of `C[C@]12CCC(=O)C=C1CC[C@@H]1[C@@H]2CC[C@]2(C)C(=O)CC[C@@H]12`, the outcome was “inactive”. With `CN(C)CCO` the outcome was “inactive”. In the case of `CC#Cc1cc(C)nc(Nc2ccccc2)n1`, the AC50 was 51.6 µM (active). In the case of `CCC(C)c1cc([N+](=O)[O-])cc([N+](=O)[O-])c1O` (centres undefined), the AC50 was 26.4 µM (active). With `ClC1=C(Cl)[C@]2(Cl)[C@@H]3[C@H]4C[C@H]([C@@H]5O[C@H]45)[C@@H]3[C@@]1(Cl)C2(Cl)Cl` the outcome was “inactive”.

Test system: not listed separately
Assay: ATG_Sox_CIS: Attagene CIS-FACTORIAL HepG2 Assay for human SRY-box transcription factor (SOX) (AID 2282960)
Conditions: HepG2 Attagene cis-factorial SOX reporter, mRNA; actives raise or lower the signal
How it was run: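 Reporter transcripts, measured by RT-PCR and capillary electrophoresis of labelled fragments, report endogenous SOX transcription factor activity. Transiently transfected human HepG2 cells receive chemical for 24 h; changes in either direction are fitted relative to DMSO.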
In the case of `Oc1ccc(C(c2ccc(O)cc2)(C(F)(F)F)C(F)(F)F)cc1`, the outcome was “inactive”. For `Cc1cc(-c2ccc(N)c(C)c2)ccc1N`, the outcome was “inactive”. With `CCCCCCCCCc1ccc(O)cc1` the outcome was “inactive”. For `CC(C)(c1ccccc1)c1ccc(O)cc1`, the AC50 was 50.8 µM (active) and the outcome was “inactive”. For `ClC1=C(Cl)[C@]2(Cl)[C@@H]3[C@@H](Cl)[C@H]4O[C@H]4[C@@H]3C1(Cl)C2(Cl)Cl`, the outcome was “inactive”. In the case of `CCC(=O)O[C@H]1CC[C@H]2[C@@H]3CCC4=CC(=O)CC[C@]4(C)[C@H]3CC[C@]12C`, the AC50 was 152 µM (active) and the outcome was “inactive”. For `NS(=O)(=O)C(F)(F)C(F)(F)C(F)(F)C(F)(F)C(F)(F)C(F)(F)C(F)(F)C(F)(F)F`, the AC50 was 83.8 µM (active) and the outcome was “inactive”. With `Cc1cccc(C)c1N` the outcome was “inactive”. In the case of `O=C(O)C(F)(F)C(F)(F)C(F)(F)C(F)(F)C(F)(F)F`, the outcome was “inactive”. With `CCOC(=O)C(O)(c1ccc(Cl)cc1)c1ccc(Cl)cc1` the outcome was “inactive”. In the case of `Cc1ccccc1[N+](=O)[O-]`, the outcome was “inactive”. In the case of `CC(C)(O)C(=O)Nc1ccc([N+](=O)[O-])c(C(F)(F)F)c1`, the outcome was “inactive”. With `Sc1ccccc1` the outcome was “inactive”. For `O=C(N[C@H]1CN2CCC1CC2)c1cc2ccoc2cn1`, the outcome was “inactive”. For `OCC(O)CO`, the outcome was “inactive”. With `CCCN(CCC)N=O` the outcome was “inactive”. With `CCC(C)(CC)c1cc(NC(=O)c2c(OC)cccc2OC)on1` the outcome was “inactive”. With `Clc1ccc(C(c2ccccc2Cl)C(Cl)(Cl)Cl)cc1` (centres undefined) the outcome was “inactive”. For `N#Cc1ccc(N(CC(N)=O)CC(F)(F)F)cc1C(F)(F)F`, the outcome was “inactive”. For `O=S(=O)(O)C(F)(F)C(F)(F)C(F)(F)C(F)(F)C(F)(F)C(F)(F)F`, the outcome was “inactive”. With `CCNc1nc(NC(C)C)nc(SC)n1` the outcome was “inactive”. In the case of `O=C(O)C(F)(F)C(F)(F)C(F)(F)C(F)(F)C(F)(F)C(F)(F)C(F)(F)C(F)(F)F`, the outcome was “inactive”. With `CCSC(=O)N(CC)C1CCCCC1` the outcome was “inactive”. In the case of `Cc1cc2c3c(c1)C(c1ccccc1)=N[C@@H](NC(=O)c1ccncc1)C(=O)N3CC2`, the outcome was “inactive”. In the case of `O=C(O)C(F)(F)C(F)(F)C(F)(F)C(F)(F)C(F)(F)C(F)(F)C(F)(F)C(F)(F)C(F)(F)F`, the AC50 was 33.4 µM (active) and the outcome was “inactive”. In the case of `CCC(C)(c1ccc(O)cc1)c1ccc(O)cc1`, the outcome was “inactive”. With `ClC(Cl)=C(c1ccc(Cl)cc1)c1ccc(Cl)cc1` the AC50 was 66.7 µM (active) and the outcome was “inactive”. With `Cc1ccccc1O` the outcome was “inactive”. For `C[C@]12CCC(=O)C=C1CC[C@@H]1[C@@H]2CC[C@]2(C)C(=O)CC[C@@H]12`, the outcome was “inactive”. With `CN(C)CCO` the outcome was “inactive”. For `CC#Cc1cc(C)nc(Nc2ccccc2)n1`, the outcome was “inactive”. With `CCC(C)c1cc([N+](=O)[O-])cc([N+](=O)[O-])c1O` (centres undefined) the AC50 was 10.8 µM (active). For `ClC1=C(Cl)[C@]2(Cl)[C@@H]3[C@H]4C[C@H]([C@@H]5O[C@H]45)[C@@H]3[C@@]1(Cl)C2(Cl)Cl`, the outcome was “inactive”.

Target: Transcription factor Sp1 (Homo sapiens) (UniProt P08047)
Sequence (P08047 whole entry, looked up): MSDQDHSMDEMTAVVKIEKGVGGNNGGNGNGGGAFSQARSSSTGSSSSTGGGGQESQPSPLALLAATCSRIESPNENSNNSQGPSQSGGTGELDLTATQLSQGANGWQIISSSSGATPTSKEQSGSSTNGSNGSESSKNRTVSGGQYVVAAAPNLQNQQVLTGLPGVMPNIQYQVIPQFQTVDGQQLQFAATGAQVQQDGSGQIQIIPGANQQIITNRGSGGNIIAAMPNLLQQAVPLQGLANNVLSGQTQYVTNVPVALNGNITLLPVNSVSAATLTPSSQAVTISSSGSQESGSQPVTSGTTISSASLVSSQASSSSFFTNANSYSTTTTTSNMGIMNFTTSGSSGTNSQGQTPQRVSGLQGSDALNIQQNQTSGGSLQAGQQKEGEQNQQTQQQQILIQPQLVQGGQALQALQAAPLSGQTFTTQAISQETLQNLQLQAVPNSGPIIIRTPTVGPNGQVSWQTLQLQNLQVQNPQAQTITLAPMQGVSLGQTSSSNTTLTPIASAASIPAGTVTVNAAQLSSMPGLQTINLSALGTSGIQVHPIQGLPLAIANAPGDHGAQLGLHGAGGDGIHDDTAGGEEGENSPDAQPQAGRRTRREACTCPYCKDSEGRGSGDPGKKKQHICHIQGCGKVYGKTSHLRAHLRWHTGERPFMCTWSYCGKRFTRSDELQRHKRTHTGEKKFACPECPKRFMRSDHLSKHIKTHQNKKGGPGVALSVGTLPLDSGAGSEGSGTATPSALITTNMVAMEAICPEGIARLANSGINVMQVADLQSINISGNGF
Assay: ATG_Sp1_CIS: Attagene CIS-FACTORIAL HepG2 Assay for human Specificity Protein 1 (Sp1) (AID 2282961)
Conditions: HepG2 Sp1 cis-reporter transcription, actives raise or lower the signal
How it was run: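 Read-out is reporter transcript level, measured by RT-PCR and fluorescent capillary electrophoresis after 24 h chemical treatment. System: transiently transfected HepG2 cells reporting endogenous transcription factor activity; gain or loss fitted against DMSO baseline.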
With `Oc1ccc(C(c2ccc(O)cc2)(C(F)(F)F)C(F)(F)F)cc1` the AC50 was 18.8 µM (active) and 18.4 µM (active) and the outcome was “inactive”. In the case of `Cc1cc(-c2ccc(N)c(C)c2)ccc1N`, the outcome was “inactive”. In the case of `CCCCCCCCCc1ccc(O)cc1`, the outcome was “inactive”. For `CC(C)(c1ccccc1)c1ccc(O)cc1`, the AC50 was 51.9 µM (active) and 53.1 µM (active) and the outcome was “inactive”. For `ClC1=C(Cl)[C@]2(Cl)[C@@H]3[C@@H](Cl)[C@H]4O[C@H]4[C@@H]3C1(Cl)C2(Cl)Cl`, the AC50 was 26.7 µM (active). With `CCC(=O)O[C@H]1CC[C@H]2[C@@H]3CCC4=CC(=O)CC[C@]4(C)[C@H]3CC[C@]12C` the AC50 was 164 µM (active) and 181 µM (active) and the outcome was “inactive”. For `NS(=O)(=O)C(F)(F)C(F)(F)C(F)(F)C(F)(F)C(F)(F)C(F)(F)C(F)(F)C(F)(F)F`, the AC50 was 24.4 µM (active) and 38.7 µM (active) and 27.6 µM (active). In the case of `Cc1cccc(C)c1N`, the outcome was “inactive”. With `O=C(O)C(F)(F)C(F)(F)C(F)(F)C(F)(F)C(F)(F)F` the outcome was “inactive”. For `CCOC(=O)C(O)(c1ccc(Cl)cc1)c1ccc(Cl)cc1`, the outcome was “inactive”. With `Cc1ccccc1[N+](=O)[O-]` the outcome was “inactive”. In the case of `CC(C)(O)C(=O)Nc1ccc([N+](=O)[O-])c(C(F)(F)F)c1`, the outcome was “inactive”. For `Sc1ccccc1`, the outcome was “inactive”. With `O=C(N[C@H]1CN2CCC1CC2)c1cc2ccoc2cn1` the outcome was “inactive”. In the case of `OCC(O)CO`, the outcome was “inactive”. For `CCCN(CCC)N=O`, the outcome was “inactive”. In the case of `CCC(C)(CC)c1cc(NC(=O)c2c(OC)cccc2OC)on1`, the outcome was “inactive”. In the case of `Clc1ccc(C(c2ccccc2Cl)C(Cl)(Cl)Cl)cc1` (centres undefined), the AC50 was 70.5 µM (active) and the outcome was “inactive”. With `N#Cc1ccc(N(CC(N)=O)CC(F)(F)F)cc1C(F)(F)F` the outcome was “inactive”. In the case of `O=S(=O)(O)C(F)(F)C(F)(F)C(F)(F)C(F)(F)C(F)(F)C(F)(F)F`, the outcome was “inactive”. With `CCNc1nc(NC(C)C)nc(SC)n1` the outcome was “inactive”. In the case of `O=C(O)C(F)(F)C(F)(F)C(F)(F)C(F)(F)C(F)(F)C(F)(F)C(F)(F)C(F)(F)F`, the outcome was “inactive”. With `CCSC(=O)N(CC)C1CCCCC1` the outcome was “inactive”. In the case of `Cc1cc2c3c(c1)C(c1ccccc1)=N[C@@H](NC(=O)c1ccncc1)C(=O)N3CC2`, the AC50 was 181 µM (active). For `O=C(O)C(F)(F)C(F)(F)C(F)(F)C(F)(F)C(F)(F)C(F)(F)C(F)(F)C(F)(F)C(F)(F)F`, the outcome was “inactive”. In the case of `CCC(C)(c1ccc(O)cc1)c1ccc(O)cc1`, the AC50 was 24.4 µM (active) and the outcome was “inactive”. For `ClC(Cl)=C(c1ccc(Cl)cc1)c1ccc(Cl)cc1`, the AC50 was 95.5 µM (active) [middle of 4 runs]. In the case of `Cc1ccccc1O`, the outcome was “inactive”. With `C[C@]12CCC(=O)C=C1CC[C@@H]1[C@@H]2CC[C@]2(C)C(=O)CC[C@@H]12` the outcome was “inactive”. In the case of `CN(C)CCO`, the outcome was “inactive”. In the case of `CC#Cc1cc(C)nc(Nc2ccccc2)n1`, the outcome was “inactive”. In the case of `CCC(C)c1cc([N+](=O)[O-])cc([N+](=O)[O-])c1O` (centres undefined), the AC50 was 20.9 µM (active). For `ClC1=C(Cl)[C@]2(Cl)[C@@H]3[C@H]4C[C@H]([C@@H]5O[C@H]45)[C@@H]3[C@@]1(Cl)C2(Cl)Cl`, the outcome was “inactive”.
